From ChEMBL document CHEMBL1961873, “Compounds: GSK PKIS; Assays: Nanosyn kinase panel” (2012)

Key:
[1] = system: Epidermal growth factor receptor (Homo sapiens), P00533 [T790M]; details: at 1 µM
[2] = system: Epidermal growth factor receptor (Homo sapiens), P00533 [L858R,T790M]; details: at 0.1 µM
[3] = system: Epidermal growth factor receptor (Homo sapiens), P00533 [L858R,T790M]; details: at 1 µM
[4] = target: Ephrin type-A receptor 2 (Homo sapiens) (UniProt P29317); details: at 0.1 µM
[5] = target: Ephrin type-A receptor 2 (Homo sapiens) (UniProt P29317); details: at 1 µM
[6] = target: T1, Ephrin type-A receptor 3 (Homo sapiens) (UniProt P29320); details: at 0.1 µM
T1 sequence (whole entry): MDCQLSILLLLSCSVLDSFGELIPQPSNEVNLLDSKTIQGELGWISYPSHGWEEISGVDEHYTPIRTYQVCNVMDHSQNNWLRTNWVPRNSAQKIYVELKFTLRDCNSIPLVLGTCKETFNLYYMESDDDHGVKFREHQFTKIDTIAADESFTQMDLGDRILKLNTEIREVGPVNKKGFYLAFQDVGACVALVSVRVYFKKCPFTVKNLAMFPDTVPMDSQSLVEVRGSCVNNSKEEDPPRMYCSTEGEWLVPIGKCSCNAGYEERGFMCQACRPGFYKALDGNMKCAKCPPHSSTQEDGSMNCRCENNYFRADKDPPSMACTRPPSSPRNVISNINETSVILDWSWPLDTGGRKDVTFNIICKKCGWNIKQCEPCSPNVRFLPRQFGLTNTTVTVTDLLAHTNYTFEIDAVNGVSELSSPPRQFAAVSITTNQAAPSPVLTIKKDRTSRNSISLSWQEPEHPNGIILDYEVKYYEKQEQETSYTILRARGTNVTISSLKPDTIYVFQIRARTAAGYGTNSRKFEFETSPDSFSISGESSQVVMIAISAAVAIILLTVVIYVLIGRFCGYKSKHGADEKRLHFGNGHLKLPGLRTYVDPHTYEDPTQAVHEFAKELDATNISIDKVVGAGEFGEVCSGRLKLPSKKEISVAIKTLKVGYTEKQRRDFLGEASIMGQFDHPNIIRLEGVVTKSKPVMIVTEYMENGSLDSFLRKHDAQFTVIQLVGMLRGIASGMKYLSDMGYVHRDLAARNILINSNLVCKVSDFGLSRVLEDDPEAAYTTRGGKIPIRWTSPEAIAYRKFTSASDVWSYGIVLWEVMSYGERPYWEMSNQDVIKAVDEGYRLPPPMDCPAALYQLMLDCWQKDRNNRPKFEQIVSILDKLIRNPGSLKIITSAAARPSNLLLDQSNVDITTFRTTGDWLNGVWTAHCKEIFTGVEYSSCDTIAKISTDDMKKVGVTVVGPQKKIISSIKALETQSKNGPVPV

[7] = target: T1, Ephrin type-A receptor 3 (Homo sapiens); details: at 1 µM
[8] = target: Ephrin type-A receptor 4 (Homo sapiens) (UniProt P54764); details: at 0.1 µM
Sequence of Ephrin type-A receptor 4 (Homo sapiens) (P54764 whole entry): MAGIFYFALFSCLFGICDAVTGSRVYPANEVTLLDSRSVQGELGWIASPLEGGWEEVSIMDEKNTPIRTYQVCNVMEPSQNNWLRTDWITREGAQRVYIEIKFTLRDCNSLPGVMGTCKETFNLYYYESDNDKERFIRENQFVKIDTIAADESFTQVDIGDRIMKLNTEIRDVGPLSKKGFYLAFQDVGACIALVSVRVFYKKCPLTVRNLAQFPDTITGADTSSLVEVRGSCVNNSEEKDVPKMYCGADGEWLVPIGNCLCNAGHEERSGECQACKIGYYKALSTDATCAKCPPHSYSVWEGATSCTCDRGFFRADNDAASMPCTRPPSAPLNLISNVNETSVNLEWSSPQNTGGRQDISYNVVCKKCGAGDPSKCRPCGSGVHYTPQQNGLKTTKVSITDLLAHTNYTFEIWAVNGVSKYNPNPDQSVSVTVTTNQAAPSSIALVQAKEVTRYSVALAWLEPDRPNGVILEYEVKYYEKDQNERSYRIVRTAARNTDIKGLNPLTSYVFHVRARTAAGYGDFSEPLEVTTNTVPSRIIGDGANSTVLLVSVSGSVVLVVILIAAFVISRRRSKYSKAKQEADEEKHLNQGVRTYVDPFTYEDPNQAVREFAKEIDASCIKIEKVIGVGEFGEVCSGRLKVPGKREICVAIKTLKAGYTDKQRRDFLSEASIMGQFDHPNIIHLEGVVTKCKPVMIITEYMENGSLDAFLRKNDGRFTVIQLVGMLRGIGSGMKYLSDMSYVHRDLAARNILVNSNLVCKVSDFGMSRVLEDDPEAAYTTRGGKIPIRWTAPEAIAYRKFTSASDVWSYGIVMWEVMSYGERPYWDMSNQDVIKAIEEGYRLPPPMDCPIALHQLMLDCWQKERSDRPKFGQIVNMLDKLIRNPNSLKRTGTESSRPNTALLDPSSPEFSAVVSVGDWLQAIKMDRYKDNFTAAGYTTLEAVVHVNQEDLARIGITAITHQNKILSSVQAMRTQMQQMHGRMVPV

[9] = target: Ephrin type-A receptor 4 (Homo sapiens) (UniProt P54764); details: at 1 µM
[10] = target: T2, Ephrin type-B receptor 2 (Homo sapiens) (UniProt P29323); details: at 0.1 µM;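 note: reported as mean inhibition of EPHB2, from the GSK PKIS dataset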
T2 sequence (whole entry): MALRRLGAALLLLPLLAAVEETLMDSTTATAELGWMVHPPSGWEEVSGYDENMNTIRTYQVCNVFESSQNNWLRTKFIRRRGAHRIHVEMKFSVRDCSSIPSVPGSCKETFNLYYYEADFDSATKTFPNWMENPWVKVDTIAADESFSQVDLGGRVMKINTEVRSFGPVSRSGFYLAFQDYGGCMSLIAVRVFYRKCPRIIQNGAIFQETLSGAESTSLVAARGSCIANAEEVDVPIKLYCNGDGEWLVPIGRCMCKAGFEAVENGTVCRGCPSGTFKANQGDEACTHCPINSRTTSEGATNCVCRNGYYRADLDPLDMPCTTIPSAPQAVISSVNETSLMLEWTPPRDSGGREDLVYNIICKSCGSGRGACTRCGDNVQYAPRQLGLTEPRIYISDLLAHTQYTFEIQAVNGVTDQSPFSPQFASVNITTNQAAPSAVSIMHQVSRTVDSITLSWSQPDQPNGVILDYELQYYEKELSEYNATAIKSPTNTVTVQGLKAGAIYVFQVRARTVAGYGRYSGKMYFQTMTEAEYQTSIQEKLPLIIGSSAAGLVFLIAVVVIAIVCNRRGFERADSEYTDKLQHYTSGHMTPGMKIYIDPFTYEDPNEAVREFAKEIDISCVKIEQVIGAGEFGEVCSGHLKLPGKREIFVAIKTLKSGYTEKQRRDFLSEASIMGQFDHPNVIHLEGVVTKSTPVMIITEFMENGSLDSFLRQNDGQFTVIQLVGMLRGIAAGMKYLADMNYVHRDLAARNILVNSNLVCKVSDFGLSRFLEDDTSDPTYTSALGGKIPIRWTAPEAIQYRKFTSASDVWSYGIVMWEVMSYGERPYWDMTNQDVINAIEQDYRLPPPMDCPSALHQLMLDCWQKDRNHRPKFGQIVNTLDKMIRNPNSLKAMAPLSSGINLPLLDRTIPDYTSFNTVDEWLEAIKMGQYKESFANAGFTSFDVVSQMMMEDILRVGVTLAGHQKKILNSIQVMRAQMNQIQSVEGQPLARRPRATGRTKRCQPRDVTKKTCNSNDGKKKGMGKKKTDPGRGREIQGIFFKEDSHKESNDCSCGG

Sequence of Ephrin type-A receptor 2 (Homo sapiens) (P29317 whole entry): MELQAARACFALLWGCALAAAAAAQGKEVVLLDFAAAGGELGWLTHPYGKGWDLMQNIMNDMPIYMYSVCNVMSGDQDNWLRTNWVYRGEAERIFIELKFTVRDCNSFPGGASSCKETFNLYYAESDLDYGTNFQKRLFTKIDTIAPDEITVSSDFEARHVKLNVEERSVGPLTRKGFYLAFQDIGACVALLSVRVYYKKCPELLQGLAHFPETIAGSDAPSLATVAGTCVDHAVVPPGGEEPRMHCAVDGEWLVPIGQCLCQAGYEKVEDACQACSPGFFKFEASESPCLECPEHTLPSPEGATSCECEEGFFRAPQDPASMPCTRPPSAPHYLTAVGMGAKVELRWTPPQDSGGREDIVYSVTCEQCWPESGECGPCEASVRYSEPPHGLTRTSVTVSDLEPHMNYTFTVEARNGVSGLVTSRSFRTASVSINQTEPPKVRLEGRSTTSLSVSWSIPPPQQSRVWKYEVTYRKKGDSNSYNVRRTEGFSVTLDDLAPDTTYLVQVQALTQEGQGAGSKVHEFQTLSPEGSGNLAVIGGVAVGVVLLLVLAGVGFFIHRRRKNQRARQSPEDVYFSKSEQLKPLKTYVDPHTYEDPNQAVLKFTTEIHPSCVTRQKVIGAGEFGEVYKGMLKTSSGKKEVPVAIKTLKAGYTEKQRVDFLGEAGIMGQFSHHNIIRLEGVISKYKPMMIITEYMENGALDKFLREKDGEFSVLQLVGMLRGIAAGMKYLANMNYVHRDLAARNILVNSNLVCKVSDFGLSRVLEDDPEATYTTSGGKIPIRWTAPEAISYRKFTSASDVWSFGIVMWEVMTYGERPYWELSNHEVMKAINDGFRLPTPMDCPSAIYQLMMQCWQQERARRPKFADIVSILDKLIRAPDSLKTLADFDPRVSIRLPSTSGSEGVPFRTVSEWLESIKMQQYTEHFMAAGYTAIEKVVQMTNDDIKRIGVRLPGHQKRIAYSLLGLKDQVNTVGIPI
Sequence of Epidermal growth factor receptor (Homo sapiens), P00533 [L858R,T790M] (P00533 whole entry T790M/L858R, looked up): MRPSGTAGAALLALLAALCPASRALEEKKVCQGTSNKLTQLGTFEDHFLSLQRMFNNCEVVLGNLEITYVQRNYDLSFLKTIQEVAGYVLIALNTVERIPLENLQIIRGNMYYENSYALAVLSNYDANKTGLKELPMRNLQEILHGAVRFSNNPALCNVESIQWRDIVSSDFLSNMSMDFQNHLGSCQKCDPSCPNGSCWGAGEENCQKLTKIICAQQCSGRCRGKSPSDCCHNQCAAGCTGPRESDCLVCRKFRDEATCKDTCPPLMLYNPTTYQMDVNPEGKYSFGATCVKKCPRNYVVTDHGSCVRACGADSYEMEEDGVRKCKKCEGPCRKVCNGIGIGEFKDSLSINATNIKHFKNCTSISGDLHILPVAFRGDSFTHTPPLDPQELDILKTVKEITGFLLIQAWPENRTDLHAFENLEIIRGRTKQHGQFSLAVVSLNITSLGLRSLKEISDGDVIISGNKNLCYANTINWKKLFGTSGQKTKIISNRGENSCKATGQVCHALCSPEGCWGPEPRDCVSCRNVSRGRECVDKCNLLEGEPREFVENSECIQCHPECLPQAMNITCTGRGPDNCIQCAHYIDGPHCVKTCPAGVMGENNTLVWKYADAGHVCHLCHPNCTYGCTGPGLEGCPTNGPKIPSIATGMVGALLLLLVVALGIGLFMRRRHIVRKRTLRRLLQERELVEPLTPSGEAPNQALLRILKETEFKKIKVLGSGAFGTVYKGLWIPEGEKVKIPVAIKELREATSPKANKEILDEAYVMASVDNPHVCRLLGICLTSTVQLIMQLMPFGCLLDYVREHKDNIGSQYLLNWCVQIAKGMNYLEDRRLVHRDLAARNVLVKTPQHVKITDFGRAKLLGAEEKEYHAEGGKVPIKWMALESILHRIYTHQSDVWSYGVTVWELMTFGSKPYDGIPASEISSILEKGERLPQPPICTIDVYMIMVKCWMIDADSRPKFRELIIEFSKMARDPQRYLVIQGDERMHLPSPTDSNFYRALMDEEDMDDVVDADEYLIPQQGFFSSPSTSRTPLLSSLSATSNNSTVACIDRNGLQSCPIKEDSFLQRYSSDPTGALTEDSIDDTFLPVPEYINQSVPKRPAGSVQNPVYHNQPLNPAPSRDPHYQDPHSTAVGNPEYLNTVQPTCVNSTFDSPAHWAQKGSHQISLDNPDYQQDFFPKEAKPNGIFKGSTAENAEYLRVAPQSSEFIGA
Sequence of Epidermal growth factor receptor (Homo sapiens), P00533 [T790M] (P00533 whole entry T790M): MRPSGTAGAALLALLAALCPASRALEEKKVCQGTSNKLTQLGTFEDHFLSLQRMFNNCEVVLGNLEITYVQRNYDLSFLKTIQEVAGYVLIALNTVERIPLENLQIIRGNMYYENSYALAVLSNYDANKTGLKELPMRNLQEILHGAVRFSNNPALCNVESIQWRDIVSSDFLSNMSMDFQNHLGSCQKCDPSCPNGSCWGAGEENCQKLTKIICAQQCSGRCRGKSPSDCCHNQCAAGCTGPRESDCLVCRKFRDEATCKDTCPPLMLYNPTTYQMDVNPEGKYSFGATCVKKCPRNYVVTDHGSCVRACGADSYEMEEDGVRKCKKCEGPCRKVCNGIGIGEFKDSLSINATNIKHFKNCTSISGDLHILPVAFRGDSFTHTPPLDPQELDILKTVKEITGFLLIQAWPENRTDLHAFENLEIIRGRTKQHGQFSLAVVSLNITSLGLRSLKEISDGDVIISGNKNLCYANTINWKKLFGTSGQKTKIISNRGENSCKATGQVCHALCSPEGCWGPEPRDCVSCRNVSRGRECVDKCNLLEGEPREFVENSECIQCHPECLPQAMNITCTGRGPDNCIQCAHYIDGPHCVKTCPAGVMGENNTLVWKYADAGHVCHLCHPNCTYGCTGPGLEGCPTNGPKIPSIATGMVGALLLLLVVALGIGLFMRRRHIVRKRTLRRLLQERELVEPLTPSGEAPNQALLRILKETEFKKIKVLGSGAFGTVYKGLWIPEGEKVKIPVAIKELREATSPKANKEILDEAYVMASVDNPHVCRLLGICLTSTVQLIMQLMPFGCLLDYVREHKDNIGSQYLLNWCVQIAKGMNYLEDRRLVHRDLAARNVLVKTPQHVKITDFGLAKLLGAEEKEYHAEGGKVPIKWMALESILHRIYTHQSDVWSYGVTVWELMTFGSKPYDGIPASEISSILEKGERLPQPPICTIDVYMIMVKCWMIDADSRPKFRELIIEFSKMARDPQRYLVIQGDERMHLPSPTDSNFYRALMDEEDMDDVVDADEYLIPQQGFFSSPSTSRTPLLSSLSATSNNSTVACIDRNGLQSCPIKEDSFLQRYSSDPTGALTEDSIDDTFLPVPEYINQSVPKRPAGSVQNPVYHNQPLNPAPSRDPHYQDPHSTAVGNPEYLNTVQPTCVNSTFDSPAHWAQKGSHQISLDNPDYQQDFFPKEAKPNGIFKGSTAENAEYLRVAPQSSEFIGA

Compound	inhibition [1] [%]	inhibition [2] [%]	inhibition [3] [%]	inhibition [4] [%]	inhibition [5] [%]	inhibition [6] [%]	inhibition [7] [%]	inhibition [8] [%]	inhibition [9] [%]	inhibition [10] [%]
CC(C)(CO)CNC(=O)c1ccc2c(c1)/C(=N/Nc1ccc(S(N)(=O)=O)cc1)C(=O)N2	-0.95	-1.33	-1.42	-2.4	-2.69	-0.22	1.81	-0.06	10.3	-4.35
CCCN1CCC(c2ccc(Nc3nc(Nc4cc(F)ccc4C(N)=O)c4cc[nH]c4n3)c(OC)c2)CC1	81.7	53.7	89.1	1.29	-0.82	3.91	4.22	6.74	12.9	6.06
Fc1cccc(COc2ccc(Nc3ncnc4sc(-c5ccco5)cc34)cc2Cl)c1	3.73	0.58	3.48	2.14	1.92	3.15	4.97	7.43	9.74	9.21
COC(=O)Nc1nc2ccc(S(=O)(=O)c3ccc(NC(=O)Nc4cc(C(F)(F)F)ccc4F)cc3)cc2[nH]1	0.19	0.89	-0.68	2.49	6.48	3.46	4.35	4.8	9.4	6.82
CN1CCC(n2cnc(-c3ccc(F)cc3)c2-c2ccnc(Nc3ccccc3)n2)CC1	15.5	9.65	49.1	0.44	0.04	1.78	4.18	7.5	13.3	12.9
CCCN(CCS(C)(=O)=O)Cc1ccc(-c2ccc3ncnc(Nc4ccc(OCc5cccc(F)c5)c(Cl)c4)c3c2)o1	8.75	-1	3.75	-2.13	-0.4	2.56	2.25	5.97	5.71	4.71
Cc1cccc(Nc2ncc(-c3ccccc3)o2)c1	2.62	-0.51	1.2	2.27	1.53	2.3	2.7	5.68	5.88	0.55
COc1ccc2c(-c3ccnc(Nc4cccc(OC(F)(F)F)c4)n3)cnn2n1	3.37	2.65	2.88	1.21	2.29	6.89	7.93	11.3	24.1	5.72
[O-][S+]1CCN(Cc2ccc(-c3ccc4ncnc(Nc5ccc(OCc6cccc(F)c6)c(Cl)c5)c4c3)o2)CC1	22	1.22	5.52	1.19	0.52	5.19	2.42	7.3	11.6	9.52
CNC(=O)c1cncc(/C=C/c2ccccc2Cl)c1	5.34	1.14	-0.51	3.31	2.6	1.03	1.99	3.99	15	-0.8
Nc1ncc(-c2cccc(S(N)(=O)=O)c2)c2scc(-c3ccc(F)c(Cl)c3)c12	5.52	1.23	3.47	41	89.7	27.4	68.6	54.9	92	67.8
Cc1ccc2c(-c3ccnc(Nc4ccccc4)n3)c(-c3ccc(F)cc3)nn2n1	51.1	33.7	81.9	6.42	15	9.53	18.1	11.5	52.1	24.9
CCn1cc(-c2ccnc3[nH]ccc23)c(-c2cccc(NC(=O)Nc3ccc(OCc4ccccc4)cc3)c2)n1	-1.25	0.93	-1.31	1.83	0.05	0.1	1.02	0.23	3.4	-2.33
COC(=O)c1sc(-n2cnc3cc(OC)c(OC)cc32)cc1OCc1ccccc1C(F)(F)F	-0.3	-1.64	1.53	2.23	3.86	4.53	3.54	9.09	4.17	6.43
CCOc1ccc2c(-c3ccnc(Nc4cccc(C(F)(F)F)c4)n3)cnn2n1	-0.36	0.8	0.09	1.2	0.67	1.59	5.76	6.67	9.91	7.74
Fc1ccc(-c2nn3ncccc3c2-c2ccnc(Nc3ccc4c(c3)OCCO4)n2)cc1	63.8	45.5	88.1	2.48	14.4	7.69	18.2	17.1	55.5	34.3
Fc1ccc(-c2nn3ccccc3c2-c2ccncc2)cc1	–	–	–	-1.52	-1.41	3.94	5.1	5.14	11.7	5.2
